Test systems include NCI-H23 lung; NCI-H226 lung; NCI-H322M lung; HOP-62 NSCLC; NCI-H460 lung; HOP-92 NSCLC; NCI-H522 lung; A549/ATCC NSCLC; 786-0 renal; COLO 205 colon.
Holding throughout (test): NCI-60 one-dose screen, 48 h (100 = growth as untreated, 0 = no growth, -100 = all killed)
Common to all, as to settings: 10 µM unless noted

The results in this text go back to PubChem BioAssay (NCI).

This is part of a sample that, as a whole, favours compounds with a hit. Of some 83,000 tested, about 20% had one in any assay.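 For each line, cells grew in 96-well plates with the test compound present at a single concentration for 48 hours.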 A number with no mark means an inactive call. Activity calls are given as the source filed them. Rule for the calls: active = growth percent below 10; inactive = the rest.

With `CC1CN(CCCOC(=O)Nc2ccc(Cl)cc2)CCN1C(C)(C)C` (stereo not given), the growth is 101% in the experiment on NCI-H23 lung; 96.4% with NCI-H226 lung; 96.5% in the experiment with NCI-H322M lung; 112% in the experiment with HOP-62 NSCLC; 106% with NCI-H460 lung; 133% in the experiment on HOP-92 NSCLC. The growth is 97.5% with NCI-H522 lung, 103% with A549/ATCC NSCLC, 99.3% with 786-0 renal and 102% in the experiment on COLO 205 colon.
For the compound `CSCCC1NC(=O)C(C(C)=Nc2ccccc2)=C1O` (stereo not given), the growth was 105% with NCI-H23 lung; 112% in the experiment with NCI-H226 lung; 102% with NCI-H322M lung; 107% in the experiment on HOP-62 NSCLC; 114% with NCI-H460 lung; 108% in the experiment on HOP-92 NSCLC. Also, the growth with NCI-H522 lung is 116%; in the experiment with A549/ATCC NSCLC, 101%; in the experiment with 786-0 renal it was 98.9%; in the experiment with COLO 205 colon it was 105%.
Regarding `Cc1[nH]nc2ccc3nc(-c4ccc5[nH]ncc5c4)c4c(c3c12)CCCC4`, the growth in the experiment with NCI-H23 lung is 31.1%; in the experiment with NCI-H226 lung, 16.2%; with NCI-H322M lung it was 36.9%; in the experiment on HOP-62 NSCLC, 18.5%; with NCI-H460 lung, 19.3%; with HOP-92 NSCLC, 2.41% (active). Further, the growth with NCI-H522 lung was 0.13% (active); in the experiment on A549/ATCC NSCLC, 12.6%; with 786-0 renal it was 34.4%; in the experiment on COLO 205 colon, 8.58% (active).
Turning to `CCCc1cc2c(cc1CN(Cc1cc3c(cc1CCC)OCO3)C(=N)OCC)OCO2`, the growth was 79.8% in the experiment on NCI-H23 lung; 86.4% in the experiment with NCI-H226 lung; 91.9% in the experiment on NCI-H322M lung; 83.7% in the experiment on HOP-62 NSCLC; 75.5% in the experiment with NCI-H460 lung; 55% in the experiment on HOP-92 NSCLC. In addition, the growth is 54.2% in the experiment with NCI-H522 lung, 71.8% in the experiment with A549/ATCC NSCLC, 89.7% in the experiment on 786-0 renal and 93.6% in the experiment on COLO 205 colon.
As to `O=C(CI)NCCNc1cccc2c(S(=O)(=O)O)cccc12`, the growth with NCI-H23 lung was 95.1%; in the experiment with NCI-H226 lung, 103%; in the experiment on NCI-H322M lung, 98%; in the experiment on HOP-62 NSCLC, 107%; in the experiment on NCI-H460 lung, 105%; in the experiment with HOP-92 NSCLC it was 102%. In addition, the growth in the experiment on NCI-H522 lung is 107%; with A549/ATCC NSCLC, 110%; in the experiment on 786-0 renal it was 101%; in the experiment on COLO 205 colon it was 105%.
`COc1ccc2c(c1)N(CCO)C1=C(C(=O)OC1)C2c1cccc(Br)c1` (stereo not given): the growth is 29.2% in the experiment on NCI-H23 lung; -5.22% (active) with NCI-H226 lung; 29% with NCI-H322M lung; 29.4% in the experiment on HOP-62 NSCLC; 2.07% (active) in the experiment with NCI-H460 lung; 42.7% with HOP-92 NSCLC. Moreover, the growth was -19.2% (active) in the experiment on NCI-H522 lung, 16.4% in the experiment with A549/ATCC NSCLC, 21.4% in the experiment on 786-0 renal and -47.2% (active) in the experiment on COLO 205 colon.
Regarding `CSC(=S)N/N=C(\C)c1ccccn1`, the growth is 33.6% with NCI-H23 lung; 5.78% (active) with NCI-H226 lung; 8.08% (active) with NCI-H322M lung; 21.6% in the experiment with HOP-62 NSCLC; -18.1% (active) in the experiment on NCI-H460 lung; 31.3% in the experiment with HOP-92 NSCLC. Moreover, the growth in the experiment on NCI-H522 lung was -3.86% (active); with A549/ATCC NSCLC, 10.3%; in the experiment with 786-0 renal, 16.9%; in the experiment with COLO 205 colon, 24%.
As to `O=C(C(=O)c1cccnc1)c1cccnc1`, the growth is 98.8% in the experiment with NCI-H23 lung; 115% with NCI-H226 lung; 117% in the experiment on NCI-H322M lung; 98.4% in the experiment with HOP-62 NSCLC; 111% in the experiment on NCI-H460 lung; 103% in the experiment with HOP-92 NSCLC. Also, the growth was -0.192% (active) in the experiment on NCI-H522 lung, 111% in the experiment with A549/ATCC NSCLC, 101% with 786-0 renal and 174% in the experiment on COLO 205 colon.
Turning to `COc1cc(C)c2c(=O)c3c(oc2c1)C(=O)c1c(O)c(OC)cc(O)c1C3=O`, the growth with NCI-H23 lung is -2.42% (active); in the experiment on NCI-H226 lung, 30.7%; in the experiment with NCI-H322M lung it was 14.2%; with HOP-62 NSCLC, 25.7%; in the experiment with NCI-H460 lung it was 1.04% (active); in the experiment with HOP-92 NSCLC it was -32% (active). The growth with NCI-H522 lung was -48.3% (active); in the experiment on A549/ATCC NSCLC, 7.31% (active); in the experiment with 786-0 renal, 20%; with COLO 205 colon, 109%.
For the compound `CN(C)c1ccc(C(c2ccccc2)c2ccc(N(C)C)cc2)cc1`, the growth with NCI-H23 lung was 79.1%; in the experiment on NCI-H226 lung it was 95.2%; in the experiment on NCI-H322M lung, 128%; with HOP-62 NSCLC, 104%; in the experiment on NCI-H460 lung it was 99%; in the experiment with HOP-92 NSCLC, 63.4%. Also, the growth with NCI-H522 lung is 88.3%; in the experiment on A549/ATCC NSCLC, 91.8%; in the experiment with 786-0 renal it was 97.5%; in the experiment with COLO 205 colon it was 111%.
Regarding `CCCOC(=O)C1c2cc3c(cc2CC(C)C1C(=O)OCCC)OCO3` (stereo not given), the growth in the experiment on NCI-H23 lung was 85.8%; with NCI-H226 lung, 94.1%; in the experiment with NCI-H322M lung, 80.9%; with HOP-62 NSCLC, 95.3%; with NCI-H460 lung, 103%; with HOP-92 NSCLC, 70.3%. In addition, the growth is 70% in the experiment on NCI-H522 lung, 92.6% in the experiment with A549/ATCC NSCLC, 94.5% with 786-0 renal and 121% with COLO 205 colon.
For `CC1=NN(c2cccc(S(N)(=O)=O)c2)C(=O)C1`, the growth is 87.8% in the experiment on NCI-H23 lung; 90.3% in the experiment on NCI-H226 lung; 96.9% with NCI-H322M lung; 97.7% in the experiment with HOP-62 NSCLC; 103% in the experiment on NCI-H460 lung; -30.8% (active) in the experiment on HOP-92 NSCLC. The growth with NCI-H522 lung is 113%; with A549/ATCC NSCLC, 87.4%; with 786-0 renal it was 100%; in the experiment on COLO 205 colon, 108%.
As for `O=C(NO)c1ccc(NCc2csc3ccccc23)cc1`, the growth is 48.5% in the experiment with NCI-H23 lung; 64.8% in the experiment on NCI-H226 lung; 85.7% in the experiment with NCI-H322M lung; 65.3% in the experiment with HOP-62 NSCLC; 39.8% in the experiment with NCI-H460 lung; 71.7% in the experiment with HOP-92 NSCLC. Moreover, the growth in the experiment with NCI-H522 lung was 33.1%; in the experiment on A549/ATCC NSCLC, 70.3%; in the experiment on 786-0 renal, 71.3%; in the experiment on COLO 205 colon, 50.1%.
Take `O=C(Nc1ccc(Oc2ccc(Nc3nc4ccccc4s3)cc2)cc1)Nc1ccc(Cl)c(C(F)(F)F)c1`: the growth in the experiment with NCI-H23 lung was -20.2% (active); in the experiment with NCI-H226 lung it was 4.93% (active); with NCI-H322M lung it was 25.7%; with HOP-62 NSCLC, 17%; in the experiment on NCI-H460 lung, 1.39% (active); in the experiment with HOP-92 NSCLC, -25% (active). Also, the growth in the experiment with NCI-H522 lung is -36.8% (active); in the experiment on A549/ATCC NSCLC, 9.75% (active); with 786-0 renal, 1.24% (active); in the experiment on COLO 205 colon, -84% (active).
